From the supplement of paper PMC13094657
± gives the standard deviation of the averaged measurements.

These molecules were tested on MDA-MB-231 (assay: kynurenine production, fold change vs DMSO IFNg/TNF control; higher = more kynurenine produced (less inhibition)). Conditions: pre-treatment time: 18 h then 24 h IFNg/TNF.
In short: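 MDA-MB-231 cells (7 × 10^4/well, 96-well plates, seeded 24 h earlier) were pre-treated 18 h with each natural product in 0.1% DMSO, then stimulated 24 h with IFNγ (1 U/ml) and TNF (6.25 ng/ml) at 37°C. Supernatant kynurenine was read at 492 nm after trichloroacetic acid and p-dimethylaminobenzaldehyde treatment, against 0–100 μM standards. Kynurenine production is the fold change over cytokine-stimulated vehicle wells on the same plate, averaged over duplicate plates in the first screening round.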

Row | SMILES | kynurenine production
1 | CC(C)=CCC[C@@H](C)CC=O [Citronellal] (compound dose: 10 uM) | 1.22 ± 0.043
2 | C=C(C)[C@@H]1CC=C(C)CC1 [(-)-Limonene] (compound dose: 10 uM) | 0.935 ± 0.21
3 | C=C(C)[C@@H]1CC[C@]2(C(=O)O)CC[C@]3(C)[C@H](CC[C@@H]4[C@@]5(C)CC[C@H](OC(=O)CC(C)(C)C(=O)O)C(C)(C)[C@@H]5CC[C@]43C)[C@@H]12 [Bevirimat] (compound dose: 10 uM) | 0.778 ± 0.15
4 | C[C@@H]1O[C@@H](O[C@H]2[C@H](OC(=O)[C@]34CCC(C)(C)C[C@H]3C3=CC[C@@H]5[C@@]6(C)C[C@H](O)[C@H](O[C@@H]7O[C@H](CO)[C@@H](O)[C@H](O[C@@H]8O[C@H](CO)[C@@H](O)[C@H](O)[C@H]8O)[C@H]7O)C(CO)(CO)[C@@H]6CC[C@@]5(C)[C@]3(C)C[C@H]4O)OC[C@H](O)[C@@H]2O)[C@H](O)[C@H](O)[C@H]1O[C@@H]1OC[C@@H](O)[C@H](O[C@@H]2OC[C@](O)(CO)[C@H]2O)[C@H]1O [Platycodin D2] (compound dose: 10 uM) | 0.301 ± 0.043
5 | CC1(C)CC[C@]2(C(=O)O)CC[C@]3(C)C(=CC[C@@H]4[C@@]5(C)CC[C@H](O)C(C)(C)[C@@H]5CC[C@]43C)[C@@H]2C1 [Oleanolic Acid] (compound dose: 10 uM) | 0.778 ± 0.07
6 | CC1(C)CC[C@]2(C(=O)O[C@@H]3O[C@H](CO[C@@H]4O[C@H](CO)[C@@H](O)[C@H](O)[C@H]4O)[C@@H](O)[C@H](O)[C@H]3O)CC[C@]3(C)C(=CC[C@@H]4[C@@]5(C)CC[C@H](O[C@@H]6OC[C@H](O)[C@H](O)[C@H]6O)[C@@](C)(CO)[C@@H]5CC[C@]43C)[C@@H]2C1 [Asperosaponin VI] (compound dose: 10 uM) | 0.748 ± 0.087
7 | CC1=CC23C(=O)C(C=C4COC(C)(C)OC4C2(O)C1O)C1C(CC3C)C1(C)C (configuration not stated) [Ingenol-5,20-acetonide] (compound dose: 10 uM) | 1.07 ± 0.082
8 | COc1cc2ccc(=O)oc2cc1O[C@@H]1O[C@H](CO)[C@@H](O)[C@H](O)[C@H]1O [Scopolin] (compound dose: 10 uM) | 1.22 ± 0.16
9 | C=C(C)[C@H]1C=C[C@@](C)(O)CC1 [cis-Isolimonenol] (compound dose: 10 uM) | 0.813 ± 0.11
10 | C=C(C)[C@@H]1CC[C@]2(CO)CC[C@]3(C)[C@H](CC[C@@H]4[C@@]5(C)CC[C@H](O)C(C)(C)[C@@H]5CC[C@]43C)[C@@H]12 [Betulin] (compound dose: 2 uM) | 0.826 ± 0.13
11 | CSC(=O)OCC1=C[C@@H]2OC(=O)C3=CO[C@@H](O[C@@H]4O[C@H](CO)[C@@H](O)[C@H](O)[C@H]4O)[C@H]1[C@@H]32 [Paederoside] (compound dose: 10 uM) | 0.937 ± 0.11
12 | C[C@@H]1CC[C@]2(C(=O)O)CC[C@]3(C)C(=CC[C@@H]4[C@@]5(C)CC[C@H](O)[C@@](C)(CO)[C@@H]5CC[C@]43C)[C@@H]2[C@]1(C)O [Rotundic acid] (compound dose: 10 uM) | 0.929 ± 0.021
13 | CC1(C)CC[C@]2(C(=O)O)CC[C@]3(C)C(=CC[C@@H]4[C@@]5(C)C[C@@H](O)[C@H](O)C(C)(C)[C@@H]5CC[C@]43C)[C@@H]2C1 [Maslinic acid] (compound dose: 10 uM) | 0.876 ± 0.12
14 | CC1CCC(C(C)C)C(O)C1 [(1R,2S,5R)-(-)-menthol] (compound dose: 10 uM) | 0.806 ± 0.069
15 | C=C(CCC=C(C)C)[C@H]1CC[C@]2(C)[C@@H]1[C@H](O)C[C@@H]1[C@@]3(C)CC[C@H](O)C(C)(C)[C@@H]3[C@@H](O[C@@H]3O[C@H](CO)[C@@H](O)[C@H](O)[C@H]3O)C[C@]12C [Ginsenoside Rk3] (compound dose: 10 uM) | 0.81 ± 0.11
16 | C[C@H]1[C@H](C)CC[C@]2(C(=O)O)CC[C@]3(C)C(=CC[C@@H]4[C@@]5(C)C[C@@H](O)[C@H](O)[C@@](C)(CO)[C@@H]5[C@H](O)C[C@]43C)[C@H]12 [Madecassic acid] (compound dose: 10 uM) | 0.839 ± 0.093
17 | C[C@H](CC[C@@H](OC[C@@H]1O[C@H](OC[C@H]2O[C@@H](O)[C@H](O)[C@@H](O)[C@@H]2O)[C@@H](O)[C@H](O)[C@H]1O)C(C)(C)O)[C@H]1CC[C@@]2(C)[C@@H]3CC=C4[C@@H](CC[C@H](O)C4(C)C)[C@]3(C)[C@H](O)C[C@]12C [Mogroside IIA1] (compound dose: 10 uM) | 1.07 ± 0.13
